Giardia killer = Giardia lamblia killing; Giardia lamblia trophozoite viability; activity change, % at 7.66 µM, hits read low; 0.15% of 340,000 active; AID 540267; in the data active means activity change below about -80%; inconclusive means between about -30% and that limit;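 further: parasites exposed to compound for two days anaerobically before the ATP read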
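Anaerobic 48 hrs incubation at 37 deg C of 100 trophozoites/well with test compounds; ATPLite 1-Step luminescence, 15-30 min RT, reports cellular ATP as viability.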
IL1B secr inh = inflammasome signaling inhibition, IL-1 beta readout. THP-1 LPS/ATP IL-1B secretion, AlphaLISA, 16 h; stronger effect = lower value. activity change, % at 57.5 µM. 4.7% of 360,000 active; in the data active means activity change below about -50%; inconclusive means mostly about -30% to -49%
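THP-1 cells pretreated 1 hr with compounds (up to 57.5 uM final), then stimulated with LPS (250 ng/mL final) plus ATP (1.25 mM final); secreted IL-1B measured by AlphaLISA after 16 hr, decreased signal indicating inhibition.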
DT40 TDP1 CPT = DT40-hTDP1 cell growth loss with CPT | chicken DT40 Tdp1-/-;hTDP1 cells + 20 nM CPT, ATP luminescence, 48 h | Potency, µM (top dose mostly 46.2 µM), for inactives: at the highest dose activity change, negative = growth inhibition, most hits filed as inhibitors | 12% of 420,000 active; further: potency means the concentration at half of the fitted maximal effect; nearly all actives have a fitted effect of over 55% in size
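Chicken DT40 Tdp1-/- cells stably complemented with human TDP1 were seeded at 400 cells/well in medium containing 20 nM camptothecin, exposed to pin-transferred compounds, and grown at 37 °C for at least 48 hr. Viability was read as ATP luminescence.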
TDP1 block = blocks human tyrosyl-DNA phosphodiesterase 1. Q9NUW8. recombinant TDP1, AlphaScreen DNA substrate cleavage. Potency, µM (series often up to 130 µM), inactives show top-dose activity change, negative = inhibition, most hits filed as inhibitors. 0.28% of 350,000 active; further: potency means the concentration at half of the fitted maximal effect; nearly all actives have a fitted effect of over 40% in size
Target sequence (Q9NUW8 whole entry, looked up): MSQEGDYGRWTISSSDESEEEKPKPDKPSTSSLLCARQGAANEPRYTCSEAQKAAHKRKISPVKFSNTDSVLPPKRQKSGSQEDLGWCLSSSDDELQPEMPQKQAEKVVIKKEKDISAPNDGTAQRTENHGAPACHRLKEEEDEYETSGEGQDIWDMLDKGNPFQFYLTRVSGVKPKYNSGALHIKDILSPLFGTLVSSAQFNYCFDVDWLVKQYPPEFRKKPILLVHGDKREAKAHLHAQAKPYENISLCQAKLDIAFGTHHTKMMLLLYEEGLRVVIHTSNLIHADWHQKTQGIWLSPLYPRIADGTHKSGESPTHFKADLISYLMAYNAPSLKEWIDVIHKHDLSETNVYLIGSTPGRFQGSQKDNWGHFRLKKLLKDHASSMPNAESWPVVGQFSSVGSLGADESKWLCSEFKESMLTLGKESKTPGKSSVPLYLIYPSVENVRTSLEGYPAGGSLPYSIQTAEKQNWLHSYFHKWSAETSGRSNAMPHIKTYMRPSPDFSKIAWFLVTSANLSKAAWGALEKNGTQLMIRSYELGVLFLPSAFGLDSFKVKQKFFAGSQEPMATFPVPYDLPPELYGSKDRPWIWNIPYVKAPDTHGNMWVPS
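E. coli-derived human Tdp1, 1 nM final. Cpd preinc 15 min RT; substrate 15 nM final, 5 min RT; AS bead mix 10 ug/ml final, 10 min RT. Signal loss = tyrosine-FITC cleavage. No-enzyme wells = max signal.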
TDP1 cell noCPT = qHTS for Inhibitors of human tyrosyl-DNA phosphodiesterase 1 (TDP1): qHTS in cells in absence of CPT | DT40 Tdp1-/- hTDP1 cells, no CPT, ATP luminescence, 48 h | Potency, µM (top dose mostly 46.2 µM), for inactives: at the top dose activity change, negative = growth inhibition, actives largely listed as inhibitors | 15% of 420,000 active; further: potency means the concentration at half of the fitted maximal effect; nearly all actives have a fitted effect of over 55% in size
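Chicken DT40 Tdp1-/- cells stably complemented with human TDP1 were seeded at 400 cells/well with DMSO in place of 20 nM camptothecin. After compound pinning, cells grew at least 48 hr at 37 °C; viability read by CellTiter-Glo luminescence.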
ELG1 repair inh = ELG1-dependent DNA repair inhibition | HEK293T ELG1-luciferase reporter, luminescence, 16 h; DNA damage induced by 5-fluorouridine | Potency, µM (top dose mostly 46.1 µM), inactives show at the highest dose activity change, negative = inhibition, actives largely listed as inhibitors | 2.3% of 330,000 active; further: potency means the concentration at half of the fitted maximal effect; nearly all actives have a fitted effect of over 55% in size
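Cells (2,000 per well) received 5-fluorouridine plus test compound or DMSO and were incubated 16 hr at 37 °C, 5% CO2. Luciferase activity was read by luminescence 30 min after ONE-Glo addition; signal suppression marked inhibition of damage-induced ELG1 function.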
Starred values were filed as active, the others as inactive; i = inactive; ? = inconclusive; . = no result shown; [ ] = remark or other dose. In the library only some 19% were active in any assay of this set; here they are far more common. Unless noted, the call rests on the fitted dose curve; in most records, active means well fitted curve in the direction sought with a large enough effect; inconclusive means small, poorly fitted or top-dose-only effect, or another doubt; inactive means no such curve, though single readings can be large; an effect the other way counts as inactive or inconclusive. On the % scale 0 is the no-effect control and ±100 the full control effect.

SMILES | Giardia killer | IL1B secr inh | DT40 TDP1 CPT | TDP1 block | TDP1 cell noCPT | ELG1 repair inh
O=C(NCc1ccccc1Cl)C1CCN(C(=O)c2ccc(F)cc2)CC1 | . | -4 | -25% | . | ? | .
CC(C)(C)n1nnnc1C(c1cccs1)N(Cc1ccc(Cl)cc1)CC1CCCO1 (centres undefined) | -12 | 0 | 21µM* | -4% | 16µM* | .
COc1ccc(OC)c2sc(N3CCN(C(=O)CCS(=O)(=O)c4ccc(F)cc4)CC3)nc12 | . | . | 18µM* | 0% | 21µM* | .
COc1cc2c(cc1OC)CN(C(=O)c1ccncc1)CC2 | -4 | 6 | 5% | . | 6% | 0%
CCOC(=O)/C(C#N)=N\Nc1cc(Cl)ccc1OC | 29 | 2 | 1% | -2% | ? | 0%
O=S1(=O)CC(N2CCC(Cc3ccccc3)CC2)CN1C1CCCC1 (centres undefined) | . | 14 | ? | . | ? | .
CCOC1=C2[C@@H](CN(S(=O)(=O)c3ccc(C)cc3)[C@H]2c2ccccc2)[C@H]2C(=O)N(c3ccccc3)C(=O)[C@H]2C1 | . | -1 | 3% | . | -6% | .
Cc1cc(C)cc(NC(=S)NCc2cccs2)c1 | -12 | 0 | 15µM* | 3% | ? | 0%
CCOC(=O)c1csc(-c2snnc2C)n1 | -2 | -8 | 1% | 4% | -20% | ?
Cc1ccc(NC(=O)c2oc3ccc(S(=O)(=O)N4CCOCC4)cc3c2C)c(C)c1 | 2 | 20 | ? | 3% | ? | ?
COc1ccc(C(=O)N/N=c2\oc3ccccc3cc2C(=O)NCc2ccccc2)cc1 | -16 | -5 | 16µM* | 4% | 15µM* | 10µM*
CCN(CCNC(=O)CN(C)S(=O)(=O)c1cccc2nsnc12)c1ccccc1 | 4 | -8 | -28% | 10% | ? | 23µM*
COC(=O)/C(=N/Nc1ccccc1OC)N1CCCc2ccccc21 | 6 | -3 | ? | -6% | ? | 3%
COc1ccccc1Nc1nc(N)nc(CSC(=S)N2CCCCC2)n1 | 8 | -9 | 8.2µM* | . | 13µM* | ?
CC(=O)NC(=S)Nc1ccc(-c2nc3ccc(C)cc3s2)cc1 | -17 | 18 | ? | 4% | ? | ?
CCn1c(/N=C/c2ccccc2NS(=O)(=O)c2ccc(C)cc2)nc2ccccc21 | 13 | -10 | 29µM* | 0% | ? | -23%
CC(C)(C)OC(=O)N1CCC(CC2CC(c3ccccc3)=NO2)(C(=O)O)CC1 (centres undefined) | -22 | 54 | -3% | . | -11% | .
CC(=O)Nc1ccccc1C(=O)C(=O)Nc1cccc(Br)c1 | -3 | -1 | -28% | 1% | 18µM* | ?
CCCCCCCCN1C(=O)[C@H](CC(=O)NCc2cccc(C(F)(F)F)c2)C[C@@]2(C(=O)OC)CCCCC=C12 | . | -55* | 21µM* | . | ? | .
CCC(CC)C1C(C#N)=C(N)Oc2n[nH]c(-c3ccccc3)c21 (centres undefined) | -9 | -30 | ? | 2% | 26µM* | ?
COc1ccccc1CN(C(=O)CCl)C(C(=O)NC1CCCCC1)c1ccncc1 (centres undefined) | -1 | 5 | 17% | -1% | 3% | 7%
COc1cc(Cn2c3ccc(NC(=O)CCc4ccccc4)cc3c(=O)n2C)ccc1F | . | 40 | 6.5µM* | . | 2.9µM* | .
Nc1cccc(-c2nc3cc(S(=O)(=O)c4ccc5oc(-c6cccc(N)c6)nc5c4)ccc3o2)c1 | -7 | -1 | 8.2µM* | 5% | ? | 19%
O=C(NC1(Cc2ccccc2)CCN(CCc2cccs2)C1=O)c1ccccc1 (centres undefined) | -1 | -13 | 26µM* | 0% | ? | ?
COCCn1c(SCC(=O)Nc2cccc(OC)c2)nc2c(oc3ccccc32)c1=O | -17 | -5 | 5.8µM* | -3% | 7.3µM* | ?
SMILES | Giardia killer | IL1B secr inh | DT40 TDP1 CPT | TDP1 block | TDP1 cell noCPT | ELG1 repair inh
COc1ccccc1C(=O)N(CCN(C)C)c1nc2cc(C)cc(C)c2s1 | 28 | 0 | ? | 6% | 26µM* | 7%
Cc1ccc(S(=O)(=O)Nc2nc(-c3ccccc3)cs2)cc1 | 19 | 17 | 2% | . | -6% | -5%
CCc1ccc(N(CC(=O)NCC2CCCO2)C(=O)CCC(=O)Nc2nccs2)cc1 (centres undefined) | 5 | -1 | 7% | . | -9% | 3%
Cc1noc(C)c1CCC(=O)N1CCCC(CCC(=O)NCc2ccccc2F)C1 (centres undefined) | 21 | -6 | ? | -10% | -22% | 4%
COc1ccccc1NC(C)=O | 4 | 31 | -1% | 0% | -2% | 6%
O=c1c2c(-c3cccs3)csc2ncn1-c1ccccc1 | 14 | -2 | -28% | -3% | ? | -9%
COCCNC(=O)CN(C(=O)CCC(=O)Nc1ccccn1)c1ccccc1OC | 13 | 0 | -7% | . | 0% | 0%
Cc1cc(S(=O)(=O)NCC(C)C)ccc1OCC(=O)NCC1CCCO1 (centres undefined) | ? | 0 | 2% | 2% | 10% | 1%
O=C(/C=C/c1ccccc1)COC(=O)c1ccccc1 | 9 | -8 | ? | . | 9.2µM* | .
Clc1ccc(-c2ccc(/C=N/Nc3cc(N4CCOCC4)nc(N4CCOCC4)n3)o2)cc1 | -3 | ? | -93% | 8% | 16µM* | 5.8µM*
O=C(COC(=O)c1cc([N+](=O)[O-])ccc1N1CCOCC1)Nc1ccc(Cl)cn1 | -5 | -9 | ? | 5% | ? | -8%
CCn1c(SCC(=O)N2CCc3ccccc3C2)nc2c1c(=O)n(C)c(=O)n2C | -9 | 51 | 23µM* | 3% | -26% | -8%
CCNC(=O)C1(C)CCN(C(=O)c2cccc(Cl)c2)C1 (centres undefined) | . | -11 | -18% | . | -5% | .
COc1cccc(-c2ccc(NC(=O)C3CCCN(Cc4ccco4)C3)cc2)c1 (centres undefined) | -9 | -80* | ? | . | 16µM* | .
C=C1CC/C=C(\C)CC[C@@H]2[C@@H]1CC2(C)C | . | . | -8% | -6%[56.1 µM] | -6% | .
Cc1ccc(Cn2cc(S(=O)(=O)c3ccc(C)cc3)c(=O)c3cc(F)c(N4CCCC4)cc32)cc1 | . | . | ? | 1% | ? | .
COc1ccc(C(=O)N/C(=C\c2ccc(-c3cccc([N+](=O)[O-])c3)o2)C(=O)NCCCN2CCOCC2)cc1 | . | -25 | ? | . | 16µM* | .
CCN(CC)CCNC(=O)c1cc2c(s1)-c1ccccc1SC2 | 3 | -9 | 23µM* | . | 16µM* | -1%

Bioassay records as filed in PubChem.
